Here are results for 17 compounds from ChEMBL document CHEMBL1961873, “Compounds: GSK PKIS; Assays: Nanosyn kinase panel” (2012).

The target of assay [1] is Serine/threonine-protein kinase PAK 6 (Homo sapiens) (UniProt Q9NQU5). As to conditions: at 1 µM.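 Also: values are mean percent inhibition of PAK6 kinase.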
Assay [2] has as its system Tyrosine-protein kinase ABL1 (Homo sapiens), P00519 [E255K]. As to conditions: at 0.1 µM.
For assay [3] the test system is unchanged. As to conditions: at 1 µM.
The test system of assay [4] is Tyrosine-protein kinase ABL1 (Homo sapiens), P00519 [H396P]. As to conditions: at 0.1 µM.
The test system is the same in assay [5]. As to conditions: at 1 µM.
Assay [6] relates to Tyrosine-protein kinase ABL1 (Homo sapiens), P00519 [M351T]. As to conditions: at 0.1 µM.
Assay [7] shares this test system. To be noted: at 1 µM.
Assay [8] deals with Tyrosine-protein kinase ABL1 (Homo sapiens), P00519 [Q252H]. To be noted: at 0.1 µM.
The test system is the same in assay [9]. To be noted: at 1 µM.
Assay [10] has as its system Tyrosine-protein kinase ABL1 (Homo sapiens), P00519 [T315I]. To be noted: at 0.1 µM.

Usually inhibition stands for the relative decrease from the control value, in per cent.

Sequence of Serine/threonine-protein kinase PAK 6 (Homo sapiens) (Q9NQU5 whole entry, looked up): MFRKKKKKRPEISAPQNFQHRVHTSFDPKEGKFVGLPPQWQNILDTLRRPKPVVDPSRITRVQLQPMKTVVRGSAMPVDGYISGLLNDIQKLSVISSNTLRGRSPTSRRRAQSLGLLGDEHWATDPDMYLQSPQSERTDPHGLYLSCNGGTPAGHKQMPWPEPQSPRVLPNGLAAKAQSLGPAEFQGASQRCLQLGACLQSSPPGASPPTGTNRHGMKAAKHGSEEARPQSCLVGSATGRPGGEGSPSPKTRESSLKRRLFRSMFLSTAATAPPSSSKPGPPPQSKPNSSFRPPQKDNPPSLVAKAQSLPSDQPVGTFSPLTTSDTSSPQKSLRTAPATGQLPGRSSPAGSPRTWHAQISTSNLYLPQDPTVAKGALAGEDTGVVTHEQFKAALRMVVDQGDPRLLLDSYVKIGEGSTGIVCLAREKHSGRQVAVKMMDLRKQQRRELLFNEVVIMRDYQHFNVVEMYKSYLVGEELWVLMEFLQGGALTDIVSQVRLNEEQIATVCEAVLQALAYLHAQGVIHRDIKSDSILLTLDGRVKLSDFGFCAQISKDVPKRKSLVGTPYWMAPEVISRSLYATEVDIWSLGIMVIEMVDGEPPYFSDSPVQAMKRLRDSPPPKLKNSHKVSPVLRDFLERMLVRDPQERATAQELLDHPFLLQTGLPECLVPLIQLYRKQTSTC

For the compound `CCn1c(-c2nonc2N)nc2cncc(C(=O)N3CCNCC3)c21`, the inhibition in assay [1] is 0.53%; in assay [2] it was -1.75%; in assay [3], 4.64%; in assay [4] it was 4.85%; in [5], 4.82%; in [6], -1.66%. For the same compound, the inhibition in assay [7] is -0.43%; in assay [8], 3.41%; in assay [9], 4.95%; in assay [10], 1.64%.
For the compound `COC(=O)Nc1nc2cc(Oc3cccc(NC(=O)Nc4cc(C(F)(F)F)ccc4F)c3)ccc2[nH]1`, the inhibition in assay [1] is -6.76%; in assay [2] it was 0.37%; in assay [3] it was 7.39%; in [4] it was 9.03%; in [5] it was 41.7%; in assay [6] it was 34.8%. Besides, the inhibition turned out to be 69.3% in assay [7], 32.1% in assay [8], 68.6% in [9] and 2.28% in [10].
Turning to `COc1ccc2cc(-c3c(-c4ccncc4)nc(-c4ccc([S+](C)[O-])cc4)n3C)ccc2c1` (configuration not stated), the inhibition was -0.4% in assay [1]; 2.75% in assay [2]; 1.85% in assay [3]; 0.68% in assay [4]; 3.52% in [5]; 0.25% in [6]. Also, the inhibition in assay [7] was determined as 2.54%; in [8], 1.22%; in assay [9], 5.05%; in assay [10] it was 1.07%.
In the case of `CCN1CCC(CC(=O)Nc2n[nH]c3nc(-c4cccs4)c(Br)cc23)CC1`, the inhibition in assay [1] is -1.76%; in assay [2] it was -1.62%; in [3], 2.21%; in assay [4], -0.27%; in [5], 8.03%; in [6] it was -0.05%. In addition, the inhibition was found to be 4.95% in assay [7], 0.92% in [8], 11.6% in assay [9] and 3.23% in [10].
As for `NS(=O)(=O)c1cccc(-c2ccc3c(NC(=O)C4CC4)n[nH]c3c2)c1`, the inhibition is -8.66% in [1]; 1.26% in assay [2]; 7.94% in assay [3]; 3.4% in assay [4]; 21.7% in [5]; 7.02% in [6]. For the same compound, the inhibition in [7] worked out at 20.2%; in [8] it was 2.5%; in assay [9] it was 9.03%; in [10] it was 3.32%.
Regarding `NCc1ccc(-c2nc(-c3ccc(Cl)c(O)c3)c(-c3ccncc3)[nH]2)cc1`, the inhibition amounted to 0.88% in assay [1]; 7.57% in assay [2]; 43.3% in assay [3]; 9.07% in [4]; 48.9% in [5]; 11.2% in assay [6]. Moreover, the inhibition in assay [7] amounted to 43.9%; in assay [8], 7.54%; in assay [9], 38.4%; in [10], 3.08%.
As for `Nc1nc(-c2ccc3c(c2)C(=Cc2cc(Br)c(O)c(Br)c2)C(=O)N3)cs1`, the inhibition was -0.02% in assay [2]; 6.46% in assay [3]; 0.77% in assay [4]; 4.36% in [5]; -0.05% in [6]; 4.99% in [7]. Also, the inhibition in [8] was 2.23%; in assay [9], 6.93%; in [10], -0.15%.
Consider `CC1=C(C(=O)Nc2ccc3[nH]ncc3c2)C(c2ccc3ccccc3c2)CC(=O)N1` (configuration not stated), for which the inhibition in assay [1] is -2.6%; in [2] it was 2.56%; in assay [3], 3.94%; in assay [4], 3.48%; in [5], 12.3%; in assay [6], 3.47%. Further, the inhibition turned out to be 14.9% in [7], 3.89% in assay [8], 17.1% in [9] and 5.08% in assay [10].
For the compound `Fc1cccc(COc2ccc(Nc3ncnc4cc(-c5ccc[nH]5)sc34)cc2Cl)c1`, the inhibition worked out at 1.82% in assay [2]; 7.42% in [3]; 3.38% in assay [4]; 5.8% in assay [5]; 0.9% in assay [6]; 5.26% in [7]. Moreover, the inhibition in assay [8] turned out to be 2.05%; in assay [9], 6.45%; in assay [10], 0.63%.
With `O=C(Nc1n[nH]c2nc(-c3ccco3)c(Br)cc12)C1CC1`, the inhibition was found to be 0.72% in assay [1]; 3.52% in assay [2]; 8.63% in assay [3]; 5.52% in assay [4]; 26.4% in assay [5]; 4.18% in assay [6]. Besides, the inhibition amounted to 29.8% in assay [7], 8.1% in assay [8], 32.3% in assay [9] and 3.13% in assay [10].
As for `CC(C)=Cc1cccc2c1/C(=N/Nc1ccc(S(N)(=O)=O)cc1)C(=O)N2`, the inhibition in [1] is -0.47%; in assay [2], 1.22%; in [3], 9.2%; in [4], 2.39%; in assay [5], 13.8%; in assay [6], 2.77%. Further, the inhibition came to 26.6% in [7], 3% in assay [8], 18.2% in assay [9] and 0.99% in [10].
As for `CS(=O)(=O)CCNCc1nc(-c2ccc3ncnc(Nc4ccc(F)c(Cl)c4)c3c2)cs1`, the inhibition is 0.67% in assay [1]; 2.57% in [2]; 10.6% in [3]; 5.57% in assay [4]; 16.2% in assay [5]; 0.97% in assay [6]. The inhibition in [7] amounted to 12.9%; in [8], 3.6%; in assay [9], 16%; in [10] it was 1.06%.
Regarding `O=C1NC(=O)C(c2cccc(Cl)c2)=C1Nc1ccc(O)c(Cl)c1`, the inhibition in assay [1] is -3.45%; in [2] it was 0.46%; in assay [3], -0.55%; in assay [4], 1.43%; in [5], 1.01%; in assay [6], -0.1%. In addition, the inhibition in assay [7] is 1.15%; in assay [8], -0.15%; in [9] it was 2.63%; in assay [10] it was 1.14%.
For the compound `Nc1ncnc2occ(-c3ccc(NC(=O)Nc4cccc(C(F)(F)F)c4)cc3)c12`, the inhibition in assay [1] is -2.37%; in [2], 5.41%; in [3], 38.8%; in assay [4], 25.3%; in assay [5] it was 76.8%; in assay [6], 54.5%. The inhibition in [7] was 85.1%; in assay [8], 54.2%; in [9] it was 81.6%; in assay [10] it was 48.3%.
Regarding `COc1ccc(COc2ccc(Cc3cnc(N)nc3N)cc2OC)cc1`, the inhibition in assay [1] is -2.29%; in [2], 1.25%; in assay [4], 0.76%; in assay [5], -1.33%; in [6] it was 3.17%; in assay [7], -0.65%. Moreover, the inhibition in assay [8] is 2.23%; in assay [9], -0.16%; in [10] it was -0.36%.
For the compound `CCCN1CCC(Oc2cc(Nc3nc(Nc4cccc(F)c4C(N)=O)c4cc[nH]c4n3)c(OC)cc2Cl)CC1`, the inhibition in assay [1] was 6.18%; in assay [2] it was -0.41%; in assay [3] it was 2.46%; in [4], 0.38%; in [5] it was 2.29%; in assay [6] it was 2.95%. The inhibition in assay [7] came to 2.4%; in [8] it was 0.68%; in [9], 5.93%; in assay [10] it was 1.91%.
`COc1ccc(-c2nn3ncccc3c2-c2ccnc(Nc3ccc(Cl)c(C(F)(F)F)c3)n2)cc1`: the inhibition in assay [1] is -4.72%; in [2], 0.96%; in assay [3] it was 5.54%; in assay [4], 0.79%; in assay [5], 8.65%; in assay [6], 2.03%. Moreover, the inhibition in [7] amounted to 26.5%; in assay [8], 4.06%; in assay [9] it was 18.9%; in [10] it was 1.74%.
